PubChem BioAssay (EPA / NIEHS)
Results filed as inconclusive are left out. The source made the active and inactive calls. The calls were made as follows: active = hit-call score of the fitted dose curve at least 0.9, where 1 is the maximum; inconclusive = response in the unintended direction; inactive = score below 0.9.

Tests used:
[1] = TOX21_TRB_BLA_Agonist_Followup_viability: Viability Assessment in the Tox21 Thyroid Hormone Receptor beta Agonism Beta-lactamase (BLA) Follow-Up Assay (AID 2283956)
Method in brief: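 TRb-bla HEK293T cells (GAL4-DBD/human TRb LBD) in 2% charcoal-stripped FBS medium were exposed 18 h at 37C to 11 concentrations in triplicate. CellTiter-Glo ATP luminescence was read after 30 min at room temperature, with bidirectional fitting against DMSO.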

[2] = CCTE_Deisenroth_AIME_96WELL_CTox_Active: Cytotoxicity Assessment (CTOX) in CCTE's 96-well Estrogen Receptor Transactivation Assay with AIME metabolic competence (metabolism positive), Deisenroth Lab (AID 2284028)
Method in brief: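 Chemicals (0.002–200 uM) were first incubated 2 h with alginate-immobilized phenobarbital/beta-naphthoflavone-induced male rat liver S9; conditioned medium then went onto VM7Luc4E2 cells for 24 h, with viability read by protease-substrate fluorescence, fitted bidirectionally.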

[3] = CCTE_Deisenroth_AIME_96WELL_CTox_Inactive: Cytotoxicity Assessment (CTOX) in CCTE's 96-well Estrogen Receptor Transactivation Assay without AIME metabolic competence (metabolism negative), Deisenroth Lab (AID 2284029)
Method in brief: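 Chemicals (0.002 - 200 uM, 10 points) incubated 2 h with alginate-water microspheres (no S9), then medium moved onto VM7Luc4E2 cells for 24 h. Viability by protease-substrate cleavage to fluorescent probe; bidirectional fitting.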

[4] = target: Thyroid hormone receptor alpha (Rattus norvegicus) + Thyroid hormone receptor beta (Rattus norvegicus) (UniProt P18113+P63059); assay: TOX21_TR_LUC_GH3_Antagonist_Followup: Tox21 GH3 Thyroid Hormone Receptor Antagonism Luciferase Follow-Up Assay (AID 2283942)
Method in brief: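 Rat pituitary GH3 cells with a TRα/TRβ-driven luciferase reporter, 5 h attachment, then 15 concentrations (92 uM to 5nM final) plus 1.0 nM T3 agonist, 24 h at 37C/5% CO2. ONE-Glo luminescence; signal change fitted against DMSO baseline.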

THRA (gene 7067) = THRA (gene 7067) (UniProt P10827); assay: TOX21_TRA_COA_Antagonist_Followup_ratio: Tox21 Thyroid Hormone Receptor alpha Antagonism through Coactivator Recruitment Follow-Up Assay, Ratio (AID 2283953)
Method in brief: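 520:495 nm emission ratio (excitation 340 nm) reports fluorescein-SRC-2 peptide recruitment to GST-TRα LBD by TR-FRET with Tb anti-GST antibody. Values were normalized to DMSO (0%) and T3 control wells (100%); loss of signal indicated antagonism.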

Chain of THRA (gene 7067) (P10827 whole entry, looked up, the tested form may be a part): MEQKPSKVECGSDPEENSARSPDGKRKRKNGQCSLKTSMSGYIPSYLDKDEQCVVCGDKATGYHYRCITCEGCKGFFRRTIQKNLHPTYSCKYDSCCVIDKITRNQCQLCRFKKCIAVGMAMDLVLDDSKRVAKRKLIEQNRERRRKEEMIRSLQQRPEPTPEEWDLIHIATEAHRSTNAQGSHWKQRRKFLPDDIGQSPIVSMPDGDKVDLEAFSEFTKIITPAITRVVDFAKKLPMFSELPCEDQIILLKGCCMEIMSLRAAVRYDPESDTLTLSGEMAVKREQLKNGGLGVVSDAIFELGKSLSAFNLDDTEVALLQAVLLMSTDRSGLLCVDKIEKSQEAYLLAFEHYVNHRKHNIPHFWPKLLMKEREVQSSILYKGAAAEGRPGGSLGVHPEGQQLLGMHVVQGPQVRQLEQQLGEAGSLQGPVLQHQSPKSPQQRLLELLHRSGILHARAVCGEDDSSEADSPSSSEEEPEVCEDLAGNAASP

Compound: CC(=O)OCCC(C)CC(C)(C)C (stereo not given)
- outcome [1]: inactive

Compound: CCC(C)(C)c1cc(-n2nc3ccccc3n2)c(O)c(C(C)(C)CC)c1
- outcome [2]: inactive
- outcome [3]: inactive

Compound: CC[n+]1ccccc1
- outcome [4]: inactive
- outcome (THRA (gene 7067)): inactive
